Test results: PubChem BioAssay AID1159580 (chemical genetic matrix, 2015)
The campaign covered roughly 5,500 compounds. About 2,000 (36%) were called active. Inconclusive results (about 18%) are left out. Rule as the data show it: active = normalized growth mostly below about 0.91 (no sharp cut-off); inconclusive = no clear call, values can overlap the other calls; inactive = mostly above about 0.92. This is one part of the list.

Experiment: chemical genetic growth profiling, strain panel (AID 1159580);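 also: tested at 20 µM; growth read once vehicle control cultures reached saturation at 30 °C; 1 = growth at the plate median or of vehicle wells; lower values mean less growth of the strain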
Details: growth OD

Measured: normalized growth

O=C(OCc1ccccc1)c1ccccc1
active: S. cerevisiae deletion strains, locus YKR001C, strain vps1, active compounds read low 0.789 | S. cerevisiae deletion strains, locus YLR113W, strain HOG1, active compounds read low 0.783 | S. cerevisiae deletion strains, locus YLR262C, strain YPT6 (second series), active compounds read low 0.739 | S. cerevisiae deletion strains, locus YLR320W, strain mms22, active compounds read low 0.835 | S. cerevisiae deletion strains, locus YNL071W, strain lat1, active compounds read low 0.889 | S. cerevisiae deletion strains, locus YNL307C, strain MCK1, active compounds read low 0.798 | S. cerevisiae deletion strains, locus YOR106W, strain vam3, active compounds read low 0.859 | S. cerevisiae deletion strains, locus YOR184W, strain ser1, active compounds read low 0.655 | S. cerevisiae deletion strains, locus YOR231W, strain MKK1, active compounds read low 0.86
inactive: S. cerevisiae deletion strains, locus YKL009W, strain mrt4, active compounds read low 0.934 | S. cerevisiae deletion strains, locus YKL068W, active compounds read low 0.961 | S. cerevisiae deletion strains, locus YKL085W, strain MDH1 (second series), active compounds read low 0.957 | S. cerevisiae deletion strains, locus YKL085W, strain MDH1, active compounds read low 0.957 | S. cerevisiae deletion strains, locus YKL160W, strain elf1, active compounds read low 0.951 | S. cerevisiae deletion strains, locus YKL190W, strain CNB1, active compounds read low 1 | S. cerevisiae deletion strains, locus YKR026C, strain gcn3, active compounds read low 0.954 | S. cerevisiae deletion strains, locus YKR091W, strain srl3, active compounds read low 0.952 | S. cerevisiae deletion strains, locus YLL001W, strain dnm1, active compounds read low 0.945 | S. cerevisiae deletion strains, locus YLL026W, active compounds read low 0.953 | S. cerevisiae deletion strains, locus YLL041C, strain sdh2, active compounds read low 0.965 | S. cerevisiae deletion strains, locus YLR027C, strain aat2, active compounds read low 0.954 | S. cerevisiae deletion strains, locus YLR039C, strain RIC1, active compounds read low 0.83 | S. cerevisiae deletion strains, locus YLR058C, strain SHM2, active compounds read low 0.987 | S. cerevisiae deletion strains, locus YLR102C, strain apc9, active compounds read low 0.969 | S. cerevisiae deletion strains, locus YLR221C, strain rsa3, active compounds read low 0.925 | S. cerevisiae deletion strains, locus YLR258W, strain gsy2, active compounds read low 0.956 | S. cerevisiae deletion strains, locus YLR262C, strain YPT6, active compounds read low 0.839 | S. cerevisiae deletion strains, locus YLR268W, strain sec22, active compounds read low 0.941 | S. cerevisiae deletion strains, locus YLR330W, strain CHS5, active compounds read low 0.982 | S. cerevisiae deletion strains, locus YLR342W, strain FKS1 (second series), active compounds read low 0.906 | S. cerevisiae deletion strains, locus YLR342W, strain FKS1, active compounds read low 0.944 | S. cerevisiae deletion strains, locus YLR357W, strain rsc2, active compounds read low 1.05 | S. cerevisiae deletion strains, locus YLR370C, strain arc18, active compounds read low 0.969 | S. cerevisiae deletion strains, locus YLR371W, strain rom2, active compounds read low 0.966 | S. cerevisiae deletion strains, locus YLR384C, strain iki3, active compounds read low 0.974 | S. cerevisiae deletion strains, locus YLR418C, strain cdc73, active compounds read low 0.885 | S. cerevisiae deletion strains, locus YML016C, strain PPZ1, active compounds read low 0.991 | S. cerevisiae deletion strains, locus YML032C, strain rad52, active compounds read low 0.948 | S. cerevisiae deletion strains, locus YML120C, strain ndi1, active compounds read low 0.939 | S. cerevisiae deletion strains, locus YML124C, strain tub3, active compounds read low 0.969 | S. cerevisiae deletion strains, locus YMR058W, strain fet3, active compounds read low 0.952 | S. cerevisiae deletion strains, locus YMR078C, strain ctf18, active compounds read low 0.957 | S. cerevisiae deletion strains, locus YMR125W, strain sto1, active compounds read low 0.966 | S. cerevisiae deletion strains, locus YMR129W, active compounds read low 0.967 | S. cerevisiae deletion strains, locus YMR205C, strain PFK2, active compounds read low 0.899 | S. cerevisiae deletion strains, locus YMR223W, strain ubp8, active compounds read low 0.925 | S. cerevisiae deletion strains, locus YMR231W, strain pep5, active compounds read low 0.984 | S. cerevisiae deletion strains, locus YMR263W, strain SAP30, active compounds read low 0.981 | S. cerevisiae deletion strains, locus YMR307W, strain GAS1, active compounds read low 1.06 | S. cerevisiae deletion strains, locus YNL067W, strain RPL9B, active compounds read low 0.954 | S. cerevisiae deletion strains, locus YNL128W, strain TEP1, active compounds read low 0.989 | S. cerevisiae deletion strains, locus YNL183C, strain NPR1, active compounds read low 0.868 | S. cerevisiae deletion strains, locus YNL209W, strain ssb2, active compounds read low 0.968 | S. cerevisiae deletion strains, locus YNL233W, strain BNI4, active compounds read low 0.931 | S. cerevisiae deletion strains, locus YNL248C, strain rpa49, active compounds read low 0.905 | S. cerevisiae deletion strains, locus YNL250W, strain rad50, active compounds read low 0.987 | S. cerevisiae deletion strains, locus YNL271C, strain bni1, active compounds read low 0.95 | S. cerevisiae deletion strains, locus YNL298W, strain CLA4, active compounds read low 0.954 | S. cerevisiae deletion strains, locus YNL322C, strain KRE1 (second series), active compounds read low 0.973 | S. cerevisiae deletion strains, locus YNL322C, strain KRE1, active compounds read low 0.989 | S. cerevisiae deletion strains, locus YNR049C, strain mso1, active compounds read low 0.954 | S. cerevisiae deletion strains, locus YNR052C, strain pop2, active compounds read low 1 | S. cerevisiae deletion strains, locus YOL006C, strain TOP1, active compounds read low 0.725 | S. cerevisiae deletion strains, locus YOL012C, strain htz1 1.34 | S. cerevisiae deletion strains, locus YOL147C, strain pex11, active compounds read low 0.974 | S. cerevisiae deletion strains, locus YOR001W, strain rrp6, active compounds read low 0.916 | S. cerevisiae deletion strains, locus YOR061W, strain CKA2, active compounds read low 0.988 | S. cerevisiae deletion strains, locus YOR069W, strain VPS5, active compounds read low 0.991 | S. cerevisiae deletion strains, locus YOR070C, strain gyp1, active compounds read low 0.965 | S. cerevisiae deletion strains, locus YOR080W, strain dia2, active compounds read low 0.985 | S. cerevisiae deletion strains, locus YOR083W, strain WHI5, active compounds read low 0.97 | S. cerevisiae deletion strains, locus YOR136W, strain idh2, active compounds read low 0.987 | S. cerevisiae deletion strains, locus YOR144C, strain elg1, active compounds read low 0.974 | S. cerevisiae deletion strains, locus YOR265W, strain rbl2, active compounds read low 0.957 | S. cerevisiae deletion strains, locus YOR270C, strain vph1, active compounds read low 0.927 | S. cerevisiae deletion strains, locus YOR290C, strain snf2, active compounds read low 0.941 | S. cerevisiae deletion strains, locus YOR316C, strain cot1, active compounds read low 0.974 | S. cerevisiae deletion strains, locus YPL051W, strain arl3, active compounds read low 0.96 | S. cerevisiae deletion strains, locus YPL078C, strain atp4, active compounds read low 0.933 | S. cerevisiae deletion strains, locus YPL106C, strain sse1, active compounds read low 1 | S. cerevisiae deletion strains, locus YPL240C, strain hsp82, active compounds read low 0.958 | S. cerevisiae deletion strains, locus YPL241C, strain CIN2, active compounds read low 0.99 | S. cerevisiae deletion strains, locus YPL256C, strain CLN2, active compounds read low 0.832 | S. cerevisiae deletion strains, locus YPR119W, strain clb2, active compounds read low 0.975 | S. cerevisiae deletion strains, locus YPR141C, strain kar3, active compounds read low 0.949 | S. cerevisiae deletion strains, locus YPR163C, strain tif3, active compounds read low 0.975 | S. cerevisiae deletion strains, locus YPR167C, strain met16, active compounds read low 0.96 | S. cerevisiae deletion strains, strain wtn01, active compounds read low 0.928 | S. cerevisiae strains, strain wild type, active compounds read low 0.984
